Test results from PubChem BioAssay AID463173 (ICCB-Longwood Screening Facility, Harvard Medical School, 2010).
Hit rate of the full screen: of about 52,000 compounds, about 1,700 (3.3%) were called active. The full list was thinned out, with actives kept by preference. Unmarked numbers belong to inactive results. Rule as the data show it: active = survival mostly below about 52% (no sharp cut-off); inactive = mostly above about 56%.

The compounds below were run on Wild type (assay: growth inhibition of S. aureus wild type versus tarO mutant, primary screen, teichoic acid synthesis inhibitors, RN4220, OD600 (AID 463173)). Settings: S. aureus RN4220 wild type/DeltatarO growth, OD600, 18 h, stronger effect = lower value, screened at 18.75 µg/mL (by protocol).

| Structure (SMILES) | survival |
| --- | --- |
| CC(C)S(=O)(=O)c1oc(-c2ccc(F)cc2)nc1S(=O)(=O)c1ccccc1 | 23% |
| COc1ccc(NC(=O)c2ccc(-c3cccc(Cl)c3C)o2)cc1 | 44% |
| CC1CCN(C(=O)CSc2c3c(nc4ccc(Cl)cc24)CCCC3)CC1 | -1% (active) |
| O=C(CN1CCC(O)(c2ccccc2)CC1)NC1CCCCC1 | 111% |
| CC1CCc2c(sc3ncnc(NCCOCCO)c23)C1 (configuration not stated) | 106% |
| COc1cc(NS(=O)(=O)c2ccc3[nH]c4c(c3c2)CCCC4)cc(OC)c1OC | 129% |
| COc1ccc(CNC(=O)Cn2ncc3c([nH]c4ccccc43)c2=O)cc1 | 63% |
| CC1=C(C(=O)Nc2ccccc2)C(c2ccc[nH]2)n2ncnc2N1 (configuration not stated) | -3% (active) |
| COc1ccc(-c2nc3scc(CCNS(=O)(=O)c4cccs4)n3n2)cc1 | 1% (active) |
| CCc1ccc(NC(=O)Cn2c(=O)n(CCCC(=O)NCc3ccccc3Cl)c(=O)c3ccccc32)cc1 | 136% |
| CCCCC(=O)Oc1ccc2oc(-c3ccc(OC)cc3)cc(=O)c2c1 | 69% |
| O=C1CC(c2ccccc2)Sc2ccccc2N1Cc1ccc(F)cc1 (configuration not stated) | 16% (active) |
| Cc1ccc(N2CC(NC(=O)/C=C\c3ccc4c(c3)OCO4)CC2=O)cc1C (configuration not stated) | 130% |
| CCOC(=O)c1c(NC(=O)CCCOc2ccc(Cl)cc2)sc2c1CCC2 | 20% |
| COc1ccc(-c2nn3c(-c4ccc(C)cc4)nnc3c3ccccc23)cc1 | 70% |
| COCCNC(=O)c1sc2ncccc2c1-n1c(C)ccc1C | 88% |
| CCc1cccc(C)c1NC(=O)CN1C(=O)C2(SCC(=O)N2c2cccc(F)c2)c2ccccc21 (configuration not stated) | 136% |
| Cc1nc2nc(NCc3ccc(Cl)cc3)[nH]n2c(=O)c1Cc1ccccc1 | 61% |
| Cc1ccc(C)c(N2CCN(CCCNC(=O)c3ccc4nc(N5CCCCC5)sc4c3)CC2)c1 | 76% |
| CCOC(=O)CSc1ncnc2sc3c(c12)CCC3 | 100% |
| COc1ccc(NCc2nnc3n2CCCCC3)c(OC)c1 | 73% |
| COc1ccc(-c2nnn3c2nc(NCc2ccc(C)cc2)c2ccccc23)cc1 | 85% |
| CCCc1nn2c(=O)cc(COC(=O)c3ccccc3NC(=O)c3ccc(OCC)cc3)nc2s1 | 22% |
| CCc1cccc(NC(=O)CSc2ncc3c(n2)-c2ccc(Cl)cc2N(Cc2ccccc2)S3(=O)=O)c1 | 101% |
| COc1ccc(CNc2nc3c(-c4ccccc4)nnn3c3ccccc23)cc1 | 90% |
| COCCn1c(Cc2ccccc2)nnc1SCC(=O)N(C)C | 100% |

| Structure (SMILES) | survival |
| --- | --- |
| CCOC(=O)c1cccc(NS(=O)(=O)c2c(C)nc3sc(C)cn3c2=O)c1 | 81% |
| Cc1ccc(CN2CCCN(Cc3c(C)cc(C)cc3C)S2(=O)=O)cc1 | 63% |
| Cc1ccc(NC(=O)CSc2nccn2C2CCCC2)cc1Cl | 125% |
| COc1ccc(OC)c(-c2cc(C(=O)Nc3ccc(C)c(C)c3)no2)c1 | -9% (active) |
| CC1=C(c2ccc(C(C)C)cc2)S(=O)(=O)N=C1N1CCC(C(=O)NCc2ccco2)CC1 | 63% |
| COc1ccc(CCNC(=O)CCCn2c(SCC(N)=O)nc3cc4c(cc3c2=O)OCO4)cc1OC | 81% |
| CC(C)(C)NC(=O)C1CC(=O)OC1(C)C (configuration not stated) | 107% |
| COc1ccc(CNC(=O)c2ccc(-c3nc(CSc4ccc(C)cc4)c(C)o3)cc2)cc1OC | -3% (active) |
| CCn1c(C(=O)NCc2cccc(Br)c2)cc2oc3ccccc3c21 | 7% (active) |
| CCOCN(C(=O)Cn1c(C)nc2ccccc21)c1c(C)cccc1CC | 124% |
| Cc1ccc(NC(=O)N2CCN(c3cc(-c4noc(C)n4)ccc3C)CC2)c(F)c1 | -6% (active) |
| CCOc1ccc(CCNC(=O)Cn2nc(C)c3c(C)n(-c4ccccc4)nc3c2=O)cc1OCC | 19% |
| COc1cc(OC)cc(-c2nc(-c3cccc(C)c3)no2)c1 | -15% (active) |
| Cc1cc(C)cc(NC(=O)CSc2nncn3c2cc2occc23)c1 | 66% |
| CCOc1cc(C)c(C(C)C)cc1S(=O)(=O)n1ccnc1CC | -11% (active) |
| CCOc1ccccc1-c1noc(CSc2nnc(-c3ccccc3)n2-c2ccc(F)cc2)n1 | 117% |
| CCn1nc(C)c2c(-c3ccccc3)cc(=O)n(C(C)C(=O)NCc3ccc(C)cc3)c21 (configuration not stated) | 127% |
| Cc1oc(-c2ccc(C(=O)Nc3cccc(C(F)(F)F)c3)cc2)nc1CSc1ccccc1 | 57% |
| COc1ccc(CCNc2ncnc3c2cnn3-c2ccc(C)cc2)cc1 | 71% |
| COc1ccc(OC)c(-n2cnc3cc(C(=O)NC4CCCC4)ccc32)c1 | 72% |
| O=C(CSc1nc(-c2cccs2)cc(C(F)(F)F)n1)Nc1ccccc1Cl | 99% |
| O=C1OC(c2ccccc2)=N/C1=C1\OC(=O)c2ccccc21 | 104% |
| CCC(C(=O)Nc1ccccc1OC)n1c(C(=O)OC)cc2sc(Cl)cc21 (configuration not stated) | 0% (active) |
| O=C(NC1CCCCC1)c1ccc(CSc2nc3cccnc3n2Cc2ccc(F)cc2)cc1 | 19% |
| Cc1ccccc1OCC(=O)OCc1cc(=O)n2ccsc2n1 | 82% |
| Cc1cc(C)cc(NS(=O)(=O)c2ccc3[nH]cc(C(=O)N(C)Cc4ccccc4)c(=O)c3c2)c1 | 111% |
